Sampled rows, rich in hits. Any-hit rate of the full collection: about 3.4%.
JMJD2E inh – JMJD2E (human) inhibition; B2RXH2; JMJD2E catalytic domain, FDH-coupled NADH fluorescence (FDH is formaldehyde dehydrogenase); Potency, µM (series often up to 57.1 µM), inactives show at the top dose activity change, negative = inhibition, most hits filed as inhibitors; hit rate 1.6% among 230,000; AID 2147; active = well fitted inhibition curve with a large enough effect, not every such curve was filed as active; inconclusive = small, poorly fitted or top-dose-only effect, or another doubt; inactive = no such curve, though single readings can be large or run the other way;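 also: 0% = wells with enzyme and -100% = buffer wells without enzyme; nearly all actives have a fitted effect of over 50% in size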
Target sequence (B2RXH2 1-337 limits assumed): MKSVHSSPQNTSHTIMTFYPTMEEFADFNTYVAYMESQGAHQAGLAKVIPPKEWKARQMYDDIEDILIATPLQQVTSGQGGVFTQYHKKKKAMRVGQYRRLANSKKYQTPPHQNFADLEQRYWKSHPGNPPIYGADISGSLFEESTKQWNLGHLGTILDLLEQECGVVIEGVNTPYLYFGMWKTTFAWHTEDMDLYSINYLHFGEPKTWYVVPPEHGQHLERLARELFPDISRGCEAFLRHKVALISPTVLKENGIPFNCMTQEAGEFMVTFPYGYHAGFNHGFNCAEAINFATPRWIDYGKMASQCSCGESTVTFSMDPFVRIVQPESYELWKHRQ
GoLoco inh red – blocks human Gai1 binding to RGS12 GoLoco peptide, red readout; Gai1:RGS12 GoLoco peptide FP, rhodamine, 10 min; Potency, µM (top dose mostly 61.6 µM), without a hit: at the top dose activity, negative = inhibition, hits mostly inhibitors; hit rate 0.44% among 230,000; AID 880; active = well fitted inhibition curve with a large enough effect, not every such curve was filed as active; inactive = no such curve, though single readings can be large or run the other way; also: nearly all actives have a fitted effect of over 30% in size
Target sequence (P63096 whole entry, looked up): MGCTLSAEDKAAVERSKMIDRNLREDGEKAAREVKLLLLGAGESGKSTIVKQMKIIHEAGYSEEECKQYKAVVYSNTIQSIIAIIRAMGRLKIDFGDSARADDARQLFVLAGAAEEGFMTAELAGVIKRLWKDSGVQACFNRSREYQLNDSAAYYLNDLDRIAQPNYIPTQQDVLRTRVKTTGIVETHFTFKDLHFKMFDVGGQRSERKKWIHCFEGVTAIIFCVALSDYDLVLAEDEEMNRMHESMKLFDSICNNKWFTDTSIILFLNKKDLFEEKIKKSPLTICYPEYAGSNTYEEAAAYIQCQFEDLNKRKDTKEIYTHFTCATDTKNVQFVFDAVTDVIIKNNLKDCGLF
Tau fluor counter – counter-screen for tau fibril formation inhibitors; AID 1463; hit rate 0.93% among 280,000; tau K18 P301L Alexa594 fluorescence, heparin fibrillization; Potency, µM (top dose mostly 57.7 µM), without a hit: at the highest dose activity change, negative = decrease; also: nearly all actives have a fitted effect of over 55% in size
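Human K18 P301L tau (15 uM unlabeled plus 0.24 uM Alexa 594-labeled, final) in 100 mM sodium acetate pH 7 was mixed with compound and 20 uM heparin and incubated 6 hr at 37 C.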
Tau ThT inhib – blocks human tau fibril formation measured by thioflavin T. hit rate 2.1% among 270,000. recombinant tau K18 P301L, heparin-induced fibrillization, ThT fluorescence. P10636. Potency, µM (series often up to 57.4 µM), without a hit: at the top dose activity, negative = inhibition, hits mostly inhibitors; also: nearly all actives have a fitted effect of over 55% in size
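ThT emission at 510 nm, taken 1 hr after adding 30 uM dye, quantifies aggregates formed when 20 uM heparin acts on human tau K18 P301L for 6 hr at 37 C.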
Tau fibril FP – tau fibrillization inhibition (FP) | P10636 | K18 P301L tau heparin fibrillization, Alexa594 FP, 6 h | Potency, µM (top dose mostly 57.7 µM), inactives show at the top dose activity, negative = inhibition, usual class: inhibitors | hit rate 0.39% among 280,000 | AID 1468; also: nearly all actives have a fitted effect of over 55% in size
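Steps: dispense K18 P301L tau (15 uM plus 0.24 uM Alexa 594 tracer, final) in pH 7 sodium acetate; add compound; add heparin (20 uM final); incubate 6 hr, 37 C; add ThT (30 uM final); after 1 hr ambient, read FP.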
* hit, by the source's call; ? = inconclusive; / = no result given; [ ] = dose if it differs, or a comment. Unless noted, calls follow the shape of the dose curve; as a rule, active = well fitted curve in the direction sought with a large enough effect; inconclusive = small, poorly fitted or top-dose-only effect, or another doubt; inactive = no such curve, though single readings can be large; an effect the other way counts as inactive or inconclusive. Unless noted, % is scaled to controls: 0 for no effect and ±100 for the full control effect; potency is read from the fitted curve at half-maximal effect.

SMILES	JMJD2E inh	GoLoco inh red	Tau fluor counter	Tau ThT inhib	Tau fibril FP
Cc1ncoc1C(=O)Nc1ncc([N+](=O)[O-])s1	-15%	4%	-20%	25µM*	?
O=C(/C=C/c1ccc(N2CCCCC2)c([N+](=O)[O-])c1)c1ccc(O)cc1	2%	7%	16µM*[quencher]	11µM*	?
Nc1ccc(-c2nc3c(Cl)cc(N)cc3[nH]2)cc1	?	10%	?	20µM*	?
CN1/C(=C/C2CC(=O)NC2=O)C(C)(C)c2ccccc21 (stereo not drawn)	?	52%	-19%	28µM*	?
O=C(C=C1SCCS1)/C=C/c1ccco1	-5%	6%	-2%	?	5%
CC(/C=C1\SC(=S)N(CC(=O)O)C1=O)=C\c1ccccc1	-1%	3%	-23%	7.9µM*	-8%
CCOC(=O)c1sc2nc3c(SCC(=O)O)cc(C(=O)c4ccccc4O)cn3c(=O)c2c1C	?	11%	-3%	?	1%
O=c1cc(-c2c(F)c(F)c(F)c(F)c2F)oc2c(F)c(F)c(F)c(F)c12	1%	4%	?	14µM*	?
CC(=O)[C@]1(O)CC[C@@H]2[C@H]3C[C@@H](C)C4=CC(=O)CC[C@@]4(C)C3[C@@H](O)C[C@]21C (stereo partly drawn)	/	4%[14.2 µM]	/	/	/
COC(=O)C1=C(C)N(c2cc(C)cc(C)c2)/C(=C/c2ccc(O)cc2)C1=O	-9%	2%	-20%	32µM*	2%
CN(C)c1ccc(/C=N/NC(=S)NCc2ccco2)cc1	?	1%	-30%	?	11%
CCCCCC(=O)Nc1nc(C)c(-c2csc(Nc3cc(Cl)ccc3C)n2)s1	-2%	11%	?	?	7%
CCCCCCC(=O)Nc1nc(C)c(-c2csc(Nc3ccc(Cl)cc3)n2)s1	3%	66%	6.3µM*[quencher]	5µM*	0%
O=C1CC(c2cccc(O)c2)c2cc3c(cc2N1)OCO3 (stereo not drawn)	/	/	-7%	-1%	9%
C(=N\Nc1ccc2ccccc2n1)/c1ccc2c(c1)OCCO2	?	5%	?	?	4%
CCc1cccc(CC)c1NC(=O)c1cc(S(=O)(=O)N2CCc3ccccc32)cn1C	/	/	?	-7%	9%
CC(=O)[C@@H]1[C@@H]2C(=O)N(Cc3ccccc3)C(=O)[C@@H]2C2c3ccccc3C=CN21 (stereo partly drawn)	-25%	29%	-20%	?	-14%
NC(=O)C1CCN(C2=C(NS(=O)(=O)c3ccc(Cl)cc3)C(=O)c3ccccc3C2=O)CC1	-25%	-10%	?	16µM*	?
Cc1ccc(S(=O)(=O)O[C@H]2CC(C(C)(C)C)CC[C@@H]2c2ccccc2)cc1 (stereo partly drawn)	/	5%[14.2 µM]	/	/	/
COC(=O)/C=C/c1cc(O)ccc1O	/	2.8µM*	-27%	?	-12%
CN(C)C(=S)Nc1ccc2c(c1)OCO2	-15%	-2%	-11%	?	-13%
CCOC(=O)c1ccc(Nc2ncccc2[N+](=O)[O-])cc1	-52%	2%	-29%	2.2µM*	-3%
COc1cccc(NC(=O)C2CCCN2S(=O)(=O)c2ccc3nc(-c4ccccc4)[nH]c3c2)c1 (stereo not drawn)	/	/	-11%	-11%	-15%
C(=Nc1ccc(Nc2ccccc2)cc1)c1ccc2ccccc2c1	4%	3%	8.9µM*[quencher]	7.9µM*	?
Cn1cccc1C(=O)N1CCC[C@@]2(CCN(Cc3cc(C(F)(F)F)cc(C(F)(F)F)c3)C2)C1	/	8%	/	/	/
SMILES	JMJD2E inh	GoLoco inh red	Tau fluor counter	Tau ThT inhib	Tau fibril FP
COC(=O)CCC(=O)OC1(C)C(=O)C2=CN(C(CO)CO)C(c3ccc(OC)cc3)=CC2=C(Br)C1=O (stereo not drawn)	5µM*	16%[14.2 µM]	-21%[11.6 µM]	4µM*	?
COc1ccc(N/N=C(\C#N)C(N)=O)cc1	-4%	-6%	-6%	?	6%
C/C(=N\OCC(=O)N/N=C/c1ccccc1O)c1cccs1	22µM*	-2%	?	?	-4%
O=[N+]([O-])c1ccc(N/N=C\c2cccnc2)nc1	-1%	7%	-11%	?	0%
Cc1ccc(-c2cc3ncc4c(n3n2)-c2cc(Cl)ccc2OC4)cc1	/	/	-8%	7%	-4%
COc1cc(-c2nc3ccccn3c2/N=C/c2ccc(F)cc2)ccc1O	?	-7%	-20%	?	-11%
COc1ccc(-c2nn(-c3cccc(F)c3)c3c2cnc2cc(OC)c(OC)cc23)cc1	/	/	-4%	3%	16%
Cc1cc(NC(=O)c2sc(Nc3cccc(C(F)(F)F)c3)nc2N)no1	-2%	-4%	18µM*[quencher]	11µM*	?
Cn1c(-c2ccc(S(=O)(=O)N3CCCC3)cc2)csc1=Nc1ccc(Cl)c(Cl)c1	/	/	-20%	-6%	1%
CCOC(=O)C1(C)/C(=N/Nc2ccccc2Cl)C(=O)C(=O)N1c1ccccc1 (stereo not drawn)	-22%	-5%	-29%	14µM*	-14%
CC1=C(C(=O)Nc2ccccc2)C(c2ccc(C)o2)n2c(s/c(=C\c3ccco3)c2=O)=N1 (stereo not drawn)	-29%	73%	?	13µM*	?
Cc1nn2c(=O)cc(COC(=O)c3ccc(NC(=O)COc4ccc(Cl)cc4)cc3)nc2s1	/	/	-1%	-2%	-9%
CC(C)c1cnc2c(c1SCc1cccc(C(F)(F)F)c1)c(=O)n(C)c(=O)n2C	/	/	-6%	-1%	-3%
Cc1nn(C)c2c1c(-c1ccccc1)cc(=O)n2Cc1ccccc1Cl	/	/	-1%	-11%	1%
CCOc1ccc(N=Nc2c(=O)[nH]n3c(=O)cc(C)[nH]c23)cc1	-11%	16%	-13%	3.5µM*	8%
Cc1cccc(C)c1Nc1nnc(SCc2nc3ccccc3s2)s1	-7%	40%	-13%	?	8%
CC1N(C)c2cc(NC(=O)c3ccco3)ccc2C1(C)C (stereo not drawn)	3%	164%	28µM*[fluorescent]	?	?
Clc1ccccc1-c1nc(Nc2ccncc2)c2ccccc2n1	/	6%	/	/	/
COc1ccc(/C=N/NC(=O)Cn2nc([N+](=O)[O-])cc2C)c(OC)c1OC	4%	3%	-3%	5%	0%
O=C(NCc1ccco1)c1ccc2nc3sc4c(c3c(=O)n2c1)CCCC4	?	13%	-22%	14µM*	22µM*
CCOc1ccc(S(=O)(=O)N2CCN(c3ccc(C)cc3C)CC2)c2ccccc12	/	/	-23%	-12%	-11%
CCOc1ccc(Nc2c3ccccc3nc3ccccc23)cc1	?	3%	?	20µM*	14%
CCN1C(=O)/C(=C2\C=Cc3cc(C)ccc3N2CC)OC1=S	-4%	24%	-9%	?	5%
CC1CCCN(C2=C(NS(=O)(=O)c3ccc(Cl)cc3)C(=O)c3ccccc3C2=O)C1 (stereo not drawn)	-2%	-14%	-4%	?	-3%
COc1ccccc1C1Nc2cccc3cccc(c23)N1	?	15%	?	22µM*	-12%
CCOC(=O)c1cccc(NC(=O)c2ccc3snnc3c2)c1	/	/	-29%	-6%	?
O=C(Oc1c(CN2CCOCC2)cc(Cl)c2cccnc12)c1ccccc1F	32µM*	8%	-16%	-25%	0%
CCc1ccc(NC(=O)c2ccc(F)c(S(=O)(=O)N(C)C3CCCCC3)c2)cc1	/	/	?	-5%	?
